In PubChem BioAssay AID1445 (SRMLSC, 2008):
The whole screen tested about 220,000 compounds, of which about 910 (0.41%) were called active.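 Rule for the calls: active = primary inhibition above the hit cutoff, then over 50% inhibition at one or more dose response concentrations (cut at about 23% in these data, passing the limit was not always enough); inconclusive = conflicting primary data, or primary hits not chosen for dose response; inactive = low primary inhibition, or under 50% at every dose.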 For the sample, actives were picked, then their nearest neighbours and some compounds at random. Measured potencies and affinities stand elsewhere.

Target: Aminopeptidase N (Plasmodium falciparum (isolate 3D7)) (UniProt O96935)
Assay: P. falciparum M1AAP inhibitors, biochemical, fluorogenic H-Leu-NHMec substrate, 1536-well (AID 1445);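 note: plate controls were DMSO full reaction for no effect and no enzyme background for full effect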
Conditions: recombinant M1AAP, H-Leu-NHMec fluorogenic kinetic assay; at 30 µM, hits give high values unless noted

Aminopeptidase N (Plasmodium falciparum (isolate 3D7)), sequence (O96935 whole entry, looked up): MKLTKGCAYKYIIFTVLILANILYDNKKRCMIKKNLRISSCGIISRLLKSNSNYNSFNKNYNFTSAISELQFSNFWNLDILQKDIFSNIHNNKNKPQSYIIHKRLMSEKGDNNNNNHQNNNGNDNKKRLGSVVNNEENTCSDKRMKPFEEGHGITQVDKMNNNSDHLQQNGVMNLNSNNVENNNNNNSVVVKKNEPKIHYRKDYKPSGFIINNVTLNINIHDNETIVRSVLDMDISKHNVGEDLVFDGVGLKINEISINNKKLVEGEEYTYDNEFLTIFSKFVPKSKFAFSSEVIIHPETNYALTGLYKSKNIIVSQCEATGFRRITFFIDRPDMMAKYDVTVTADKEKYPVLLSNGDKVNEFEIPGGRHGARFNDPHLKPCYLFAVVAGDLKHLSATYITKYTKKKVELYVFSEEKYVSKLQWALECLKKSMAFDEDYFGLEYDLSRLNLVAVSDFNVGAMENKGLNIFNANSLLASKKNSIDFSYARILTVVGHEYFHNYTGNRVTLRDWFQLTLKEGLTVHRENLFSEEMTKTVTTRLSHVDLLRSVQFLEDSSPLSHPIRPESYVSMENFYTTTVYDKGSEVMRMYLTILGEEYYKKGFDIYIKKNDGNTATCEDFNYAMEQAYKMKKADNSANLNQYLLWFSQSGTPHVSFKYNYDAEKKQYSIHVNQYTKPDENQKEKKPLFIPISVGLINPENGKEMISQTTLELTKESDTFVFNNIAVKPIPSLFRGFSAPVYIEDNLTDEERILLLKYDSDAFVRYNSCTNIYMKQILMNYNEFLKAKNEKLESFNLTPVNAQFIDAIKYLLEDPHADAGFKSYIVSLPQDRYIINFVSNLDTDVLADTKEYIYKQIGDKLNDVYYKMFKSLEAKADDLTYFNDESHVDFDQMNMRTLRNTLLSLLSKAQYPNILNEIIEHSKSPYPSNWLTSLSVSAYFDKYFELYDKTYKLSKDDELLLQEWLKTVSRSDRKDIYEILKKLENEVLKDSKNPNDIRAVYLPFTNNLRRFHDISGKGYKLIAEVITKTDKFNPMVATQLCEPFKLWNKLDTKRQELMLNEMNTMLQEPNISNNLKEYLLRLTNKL

Row | SMILES | inhibition
1 | CCOc1ccc(C(=O)N/N=C(/C)C2C(=O)c3ccccc3C2=O)cc1 | 4.51% (inactive)
2 | COc1cc(NC(=O)Cc2cccs2)ccc1-n1cnnn1 | 4.02% (inactive)
3 | CSc1ccccc1C(=O)C1CCCN(C(=O)c2ccc(N3CCOCC3)cc2)C1 (stereo not drawn) | 0.54% (inactive)
4 | CC/C(C)=C1\SC(N2CCN(c3cccc(C(F)(F)F)c3)CC2)=NC1=O | -4.38% (inactive)
5 | CC(/C=N/NC(=O)CNc1n[nH]c(=O)[nH]c1=O)c1ccccc1 (stereo not drawn) | 3.79% (inactive)
6 | N#C/C(=C/c1ccncc1)c1nc2ccccc2s1 | -2.18% (inactive)
7 | N#C/C(=C(/O)c1cccs1)c1nc2ccccc2[nH]1 | 1.8% (inactive)
8 | CC(C)CNc1nc(S(=O)(=O)c2ccccc2)c(Cl)s1 | -9.9% (inactive)
9 | CSc1nc(C)cc(C)c1C(N)=O | 6.25% (inactive)
10 | CC(/C=C1\SC(=S)N(NC(=O)c2ccc(O)cc2)C1=O)=C\c1ccccc1 | 4.4% (inactive)
11 | O=[N+]([O-])c1cccc(NC2=NCCC2)c1 | 3.59% (inactive)
12 | COc1ccc2nc(SCc3ccccc3C)nc(C)c2c1 | 2.23% (inactive)
13 | N=C1/C(=C\c2ccc(-c3ccc(C(=O)O)cc3)o2)C(=O)N=C2SC=C(c3ccccc3)N12 | 8.48% (inactive)
14 | Cc1ccc(-n2c(=O)cc(N3CCc4ccccc4C3)[nH]c2=O)cc1 | 3.06% (inactive)
15 | CC1(CC(=O)N/N=C/c2cc3c(cc2Br)OCO3)OCCO1 | 9.79% (inactive)
16 | CCn1cc(S(=O)(=O)Nc2ccccc2C(F)(F)F)cn1 | -0.46% (inactive)
17 | CCn1c(=O)c(C(=O)NNS(=O)(=O)c2ccc(C)cc2)c(O)c2ccccc21 | 5.97% (inactive)
18 | CC(C)(C)NC(=O)NC(=O)CN1CCN(c2cccc(Cl)c2)CC1 | -0.55% (inactive)
19 | Cc1ccc(NC(=O)CCNS(=O)(=O)c2cc(Br)cnc2N)c(Cl)c1 | 6.45% (inactive)
20 | Cc1ccc(N2/C(=N/c3nc(C)cc(C)n3)NC(=O)CC2C(=O)O)cc1 (stereo not drawn) | -5.89% (inactive)
21 | CC1CCCN(Cc2c(O)ccc3c(=O)c(-c4nc5ccccc5s4)c(N)oc23)C1 (stereo not drawn) | 24.6% (active)
22 | CC(C)(C)NC(=O)CN(Cc1ccc2c(c1)OCO2)C(=O)CCC(=O)Nc1nccs1 | 3.84% (inactive)
23 | CCn1c(NC(=O)c2cccs2)c(-c2cccs2)c(=O)c2ccccc21 | 27% (active)
24 | CCCCC(=O)NC(NC(=O)CCCC)c1ccc(OCC(C)C)c(OC)c1 | 4.4% (inactive)

Row | SMILES | inhibition
25 | c1ccc(-c2nc(NCc3ccco3)c3oc4ccccc4c3n2)cc1 | 11.9% (inactive)
26 | CC(C)(C)NC(=O)Cn1c(SCC(N)=O)nc2ccccc21 | 2.96% (inactive)
27 | CC1=CSC2=NC(=O)/C(=C/c3cccc(OC(=O)c4ccco4)c3)C(=N)N12 | 8.4% (inactive)
28 | Cc1ccc(Cl)cc1NC(=O)COC(=O)C1CC1 | -9.09% (inactive)
29 | CCOC(=O)N1CCN(C(=O)CCCOc2ccccc2)CC1 | 3.31% (inactive)
30 | O=C(N/N=C\c1ccc(O)c([N+](=O)[O-])c1)C1COc2ccccc2O1 (stereo not drawn) | 21.5% (inactive)
31 | CCOc1cc(C(=O)N(C)Cc2cc3ccccc3[nH]c2=O)cc(OCC)c1OCC | 4.4% (inactive)
32 | CC1CN(C(=O)c2cc(S(=O)(=O)N3CCCC3)c(Cl)cc2Cl)CC(C)O1 (stereo not drawn) | -2.85% (inactive)
33 | Cc1ccc2nc(-c3ccc(NC(=O)COCC(=O)O)cc3)sc2c1 | 14.2% (inactive)
34 | CCN=C1S/C(=C\c2cc(Br)ccc2OCC(=O)OCC)C(=O)N1CC | 3.81% (inactive)
35 | CS(=O)(=O)N1CCC(C(=O)Nc2ccc(F)cc2F)CC1 | -3.46% (inactive)
36 | COc1ccc(-n2c(SCC(=O)NCCC(C)C)nc3ccsc3c2=O)cc1 | -0.48% (inactive)
37 | Cc1ccc(NC(=O)c2cc(C(C)(C)C)nn2Cc2ccccc2)cc1 | 5.05% (inactive)
38 | Cc1ccc(C(=O)CC2(O)C(=O)Nc3ccccc32)s1 (stereo not drawn) | -3.92% (inactive)
39 | O=c1c2ccccc2nc(-c2cccc(Cl)c2)n1O | 26.1% (active)
40 | c1ccc2sc(NC3=NCN(CCN4CCOCC4)CN3)nc2c1 | -2.82% (inactive)
41 | CC1CCCCN1Cc1c(O)ccc2c(=O)c(-c3nc4ccccc4s3)c(N)oc12 (stereo not drawn) | 17.1% (inactive)
42 | COc1ccc(/C=C/C(=O)NC(=S)NNC(=O)c2cccnc2)cc1 | -8.48% (inactive)
43 | O=C(CCCCn1c(=O)[nH]c2ccccc2c1=O)NCCc1c[nH]c2ccccc12 | 3.37% (inactive)
44 | COc1cccc(OC)c1C(=O)N1CCN(c2c(Cc3ccccc3)c(C)nc3ncnn23)CC1 | 7.55% (inactive)
45 | O=C(CSCc1ccccc1)N1CCN(c2cccc(C(F)(F)F)c2)CC1 | 6.51% (inactive)
46 | COc1ccc(OC)c(C2CC(c3c(-c4ccccc4)c4cc(Cl)ccc4[nH]c3=O)=NN2S(C)(=O)=O)c1 (stereo not drawn) | 6.89% (inactive)
47 | COc1ccccc1NS(=O)(=O)c1ccc(Cl)c(NC(=O)CN2C(=O)c3ccccc3C2=O)c1 | 11.8% (inactive)
48 | CC1(C)OC(=O)C(=Cc2ccc(-c3ccc(Cl)c(C(=O)O)c3)o2)C(=O)O1 | 8.63% (inactive)

Row | SMILES | inhibition
49 | Cc1ccc(C(NC(=O)N2CCN(C)CC2)C(Cl)Cl)cc1F (stereo not drawn) | 0.01% (inactive)
50 | O=C(NCc1cccs1)C1CCCN(S(=O)(=O)c2cccc3cccnc23)C1 (stereo not drawn) | 21.9% (inactive)
51 | O=C(COC(=O)c1cccc2ccccc12)Nc1ncc(C(F)(F)F)cc1Cl | 1.24% (inactive)
52 | CC(/C=N/Nc1nc(N2CCCCC2)nc(N2CCCCC2)n1)=C\c1ccccc1 | 5.4% (inactive)
53 | COc1cccc(NC(=O)C2CCN(S(=O)(=O)c3ccc4c(c3)OCCO4)CC2)c1 | 43% (active)
54 | O=C(Nc1cccc(C(F)(F)F)c1)c1ccc2nc(-c3ccco3)c(-c3ccco3)nc2c1 | 23.9% (active)
55 | Cc1ccc2cc(CN(Cc3ccco3)S(=O)(=O)c3c(C)ccc4nsnc34)c(=O)[nH]c2c1 | 8.06% (inactive)
56 | CC1=CC(c2ccc(Cl)cc2)n2nc(N3C(=O)CCC3=O)nc2N1 (stereo not drawn) | 14.2% (inactive)
57 | COc1ccc(C2CC(c3c(-c4ccccc4)c4cc(Cl)ccc4[nH]c3=O)=NN2S(C)(=O)=O)cc1 (stereo not drawn) | 2.82% (inactive)
58 | Cc1cc(N2CCCC2)c(C)cc1C=O | 17.1% (inactive)
59 | Cc1nn(-c2ccccc2)c(Cl)c1C(=O)N(C)c1nc(-c2ccc(F)cc2)cs1 | -3.58% (inactive)
60 | Cc1ccc2oc(=O)n(Cc3ccccc3OC(C)C)c2c1 | 1.91% (inactive)
61 | CC(C)Cn1c(CN2C(=O)c3ccccc3C2=O)nc2ccccc2c1=O | -3.16% (inactive)
62 | CCOC(=O)c1oc2ccccc2c1CN1CCN(C)CC1 | 0.88% (inactive)
63 | O=S(=O)(Nc1nc2ccc(S(=O)(=O)N3CCCC3)cc2s1)c1ccc(F)cc1 | 17.8% (inactive)
64 | COc1cccc(/C=N\NC(=O)c2sc(N)nc2C)c1OC | 24.5% (active)
65 | CC(C)CC(N=Cc1c(O)c2ccccc2oc1=O)C(=O)O (stereo not drawn) | 16.5% (inactive)
66 | Nc1cccc(-c2nc3ccc(N)cc3s2)c1 | 8.49% (inactive)
67 | COc1cc(C(=S)N2CCOCC2)ccc1OC(=O)c1cc([N+](=O)[O-])cc([N+](=O)[O-])c1 | 4.71% (inactive)
68 | COC(=O)N/N=C/c1cc([N+](=O)[O-])cc(Br)c1O | 19.9% (inactive)
69 | COc1cccc(/C=C(/C#N)c2ccc(Cl)cc2)c1OCc1cccc(C(=O)O)c1 | 13.3% (inactive)
70 | CCCCn1c(SCC(=O)Nc2cc(C)on2)nc2ccsc2c1=O | 0.46% (inactive)
71 | CCOC(=O)Cc1csc(NS(=O)(=O)c2ccc3c4c(cccc24)C(=O)N3CC)n1 | 23.4% (active)
72 | COc1cc(/C=C(\C#N)c2nc3ccccc3[nH]2)ccc1OC(=O)c1ccco1 | 7.39% (inactive)

Row | SMILES | inhibition
73 | Cc1c(Cc2ccccc2)c(=O)oc2cc(O)ccc12 | 22.2% (inactive)
74 | CC1(C)Nc2ccccc2C(=O)N1NS(=O)(=O)c1ccccc1 | 2.35% (inactive)
75 | Cc1cc2nc(N=C(N)N)nc(C)c2cc1C | 9.31% (inactive)
76 | O=C(Cn1cc(C(F)(F)F)ccc1=O)N1CCN(S(=O)(=O)c2ccc(Cl)cc2)CC1 | 0.58% (inactive)
77 | COCCCNC(=O)c1cccc(OC)c1OC | 3.12% (inactive)
78 | CCOC(=O)CSc1nnc(CNC(=O)c2cccs2)n1CCc1ccccc1 | -4.29% (inactive)
79 | CC(C(=O)NC1C(=O)N2C(C(=O)O)=C(CSc3nnnn3C)CSC12)n1cc(Cl)cn1 (stereo not drawn) | 6.59% (inactive)
80 | Cc1ccc(-c2ccc(/C=N\NC(=O)c3cc4c(ccc5ccccc54)o3)o2)cc1[N+](=O)[O-] | 2.34% (inactive)
81 | CCOC(=O)Cc1csc(NC(=O)CC(C)(C)CC(=O)O)n1 | -4.17% (inactive)
82 | COc1cccc(C2=NOC(C(=O)NCCCn3ccnc3)C2)c1 (stereo not drawn) | 2.65% (inactive)
83 | Cc1cc(C)nc(SCC(=O)N/N=C/c2cccn2-c2ccc(O)cc2)n1 | 8.99% (inactive)
84 | O=C(O)Cc1ccc(-c2ccccc2-c2ccccc2)cc1 | 6.14% (inactive)
85 | COc1ccc(NC(=O)C(C)N2C(=O)c3ccccc3C2=O)cc1S(=O)(=O)N1CCOCC1 (stereo not drawn) | 9.37% (inactive)
86 | O=C1NC(c2ccccc2)=C(c2ccccc2)C1=O | 18.7% (inactive)
87 | CC1=NNC(=O)C1Oc1ccccc1 (stereo not drawn) | 3.86% (inactive)
88 | Cc1cccc(NC(=O)NCc2ccc3c(c2)OCO3)c1C | -4.45% (inactive)
89 | O=C(CSc1nnc(NC2CCCCC2)s1)Nc1ccc(N2CCOCC2)cc1 | 0.83% (inactive)
90 | CCOC(=O)N1CCC(NC(=O)c2ccc3c(c2)sc2nc(-c4ccc(OC)cc4)cn23)CC1 | 6.96% (inactive)
91 | CC(C)N(C(=O)CSc1nnc(Cc2ccc3c(c2)OCO3)n1C)C(C)C | -1.85% (inactive)
92 | CCCOc1ccc(C(=O)Nc2ccc(S(=O)(=O)Nc3onc(C)c3C)cc2)cc1 | -1.24% (inactive)
93 | Cc1ccc(C(=O)Nc2nc3nc(-c4ccccc4)cc(=O)n3[nH]2)cc1 | 25.9% (active)
